CHX counter: Cycloheximide Counterscreen for Small Molecule Inhibitors of Shiga Toxin | cell reporter, cycloheximide protein synthesis inhibition counterscreen | max response, % | 300,000 tested, 12% active; in the data active = max response mostly above about 13%, no sharp cut-off; inactive = mostly below about 14%; also: read at 38.3 µM for the half of the compounds with a filed dose
Pf growth 48h: Primary qHTS for delayed death inhibitors of the malarial parasite plastid, 48 hour incubation | P. falciparum luciferase growth in erythrocytes, 48 h | Potency, µM (series often up to 28.7 µM), hits mostly inhibitors | 310,000 tested, 5.9% active | AID 504832, 2011
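Luminescence readout; reporter = integrated firefly luciferase in P. falciparum. RBC culture at 2% hematocrit, 0.1% parasitemia final, 37 C/5% CO2; decreased signal taken as growth inhibition.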
SARS PLP yeast: qHTS of Yeast-based Assay for SARS-CoV PLP. S. cerevisiae expressing SARS-CoV PLpro, growth rescue. Potency, µM (series often up to 32.9 µM), hits mostly activators. 330,000 tested, 0.19% active. AID 485353, 2010; calls by dose curve; also: nearly all actives have a fitted effect of over 55% in size
AMA1 RON2 block: qHTS for Inhibitors of AMA1-RON; Towards Development of Antimalarial Drug Lead: Primary Screen; Plasmodium falciparum AMA1 (3D7) - RON2 peptide interaction; AlphaScreen AMA1-biotinylated RON2 peptide binding; Potency, µM (titrated, usually from 58.2 µM), most hits filed as inhibitors; 360,000 tested, 0.2% active; also: nearly all actives have a fitted effect of over 45% in size
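AMA1 (3D7) with his tag at 25 nM final met compounds first, then biotinylated RON2 peptide at 25 nM; detection used donor plus acceptor beads, 10 µg/mL apiece, read by AlphaScreen after 30 min at room temperature.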
Shiga toxin inh: A qHTS for Small Molecule Inhibitors of Shiga Toxin. 290,000 tested, 9.2% active. Vero cells, Shiga toxin protein synthesis inhibition reporter. inhibition, % at 38.7 µM; in the data active = inhibition mostly above about 28%, no sharp cut-off; inactive = mostly below about 43%
Pf growth 96h: Primary qHTS for delayed death inhibitors of the malarial parasite plastid, 96 hour incubation. 320,000 tested, 6.9% active. Potency, µM (series often up to 28.7 µM), most hits filed as inhibitors. P. falciparum luciferase reporter growth, 96 h
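Erythrocytes infected with luciferase-expressing P. falciparum were dispensed at 2% hematocrit and 0.05% parasitemia (final), then incubated with compounds 96 hours at 37 C in 5% CO2. Luminescence after detection reagent addition reported growth.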
A number is an active result; - = inactive; ? = inconclusive; . = no result shown; [ ] = dose if it differs, or a comment. Compounds with a hit are over-represented: about 19% of the library has one in this group of screens. Unless noted, calls follow the shape of the dose curve; as a rule, active = well fitted curve in the direction sought with a large enough effect; inconclusive = small, poorly fitted or top-dose-only effect, or another doubt; inactive = no such curve, though single readings can be large; an effect the other way counts as inactive or inconclusive.

SMILES	CHX counter	Pf growth 48h	SARS PLP yeast	AMA1 RON2 block	Shiga toxin inh	Pf growth 96h
CCC(Sc1nc2n[nH]c(C)c2c(=N)n1-c1cccc(Cl)c1)C(=O)NCCOC (configuration not stated)	-	?	-	-	-	-
CC(=O)N(C)c1nc(N)n(-c2ccccc2)n1	-	-	-	-	-	-
O=Nc1c2cc(-c3ccccc3)[nH]nc-2c2ccccc12	37	-	-	-	101	-
CCN(CC)c1ccc(/C=N\NC(=O)c2cccc3cc[nH]c23)cc1	32	-	-	-	43	-
Nc1ccc2nc(-c3cc(Cl)c(N)c(Cl)c3)[nH]c2c1	36	2.9µM	-	?	64	?
Cc1nn(CC(=O)NCCCN2CCC(Cc3ccccc3)CC2)c(=O)c2cc(-c3ccccc3)nn12	-	?	-	-	-	4.1µM
CC1(C)Oc2ccc3ccc(=O)oc3c2-c2cn[nH]c21	-	?	-	-	-	9.3µM
CCOC(=O)CC(=O)CSc1nc2ccc(OC)cc2cc1C	21	?	-	-	51	-
Oc1oc(-c2cccc3ccccc23)nc1/C=N/c1nccs1	-	-	-	-[2.32 µM]	-	-
O=C1CC(c2ccccc2F)c2c(c3ccccc3[nH]c2=O)O1 (configuration not stated)	-	-	-	-	-	-
Cc1cccc2cc(C(c3nnnn3Cc3ccccc3)N3CCN(C)CC3)c(=O)[nH]c12 (configuration not stated)	-	-	-	-	-	?
CCc1ccc(-c2cc3c(=O)n(CC(=O)NCCCN4CCN(C)CC4)ncn3n2)cc1	24	?	?	-	36	-
CCc1ccc(NC(=S)NC(=O)c2c(-c3ccccc3Cl)noc2C)cc1	-	11.7µM	-	-	-	7.38µM
COc1ccc(-n2ncc3c(=O)n(CC(=O)N(C(C)C)C(C)C)cnc32)cc1	-	-	-	-	-	-
COc1ccc(Nc2oc(-c3cccs3)nc2C#N)cc1	62	-	-	-	146	?
O=C(Nc1ccc(Cl)cc1)N1CCN(c2ccccc2)CC1	20	?	-	-	-	12µM
Fc1ccccc1Cn1nnc(-c2ccc3c(c2)OCO3)n1	43.5	.	-	-	87.7	-
COc1ccc(Cl)cc1NC(=O)CN(C)C(=O)c1ccc(N2CCCCCC2)c([N+](=O)[O-])c1	.	?	-	-	.	?
COc1cc([C@@H]2CC=C(C(=O)O)[C@H](c3cccc(Cl)c3)N2S(=O)(=O)c2ccc(C)cc2)cc(OC)c1OC	.	?	-	-	.	13µM
CCOC(=O)CNC(=O)c1sc(NC(=O)c2cccc(F)c2)nc1C	26	.	-	-	66	-
C/C(=N\NC(=O)C1CCCC1)c1ccc(Cl)cc1	41	-	-	-	52	-
CC(C)/C(=N\NS(=O)(=O)c1ccc(Br)cc1)c1cccs1	-	-	-	-	-	?
Cc1ccc(-c2ccc(/C=N/O)o2)cc1[N+](=O)[O-]	34.6	-	-	-	60.8	-
CC(Cc1ccccc1Sc1ccccc1)N(C)C (configuration not stated)	-	?	-	-	-	?
Cc1ccc(OCc2cc(C(=O)NCC3COCCO3)no2)cc1C (configuration not stated)	40.7	-	-	-	41.8	10.4µM
SMILES	CHX counter	Pf growth 48h	SARS PLP yeast	AMA1 RON2 block	Shiga toxin inh	Pf growth 96h
O=C(CCCN1C(=O)CCC1=O)Nc1ccc2c(c1)OCO2	-	-	-	-	53	-
C/C(=N\Nc1nc2ccccc2[nH]1)c1ccccn1	28.3	2.94µM	-	.	106.6	?
CCOc1ccc(NC(=O)COC(=O)c2ccc(S(=O)(=O)N3CCOCC3)cc2)cc1	.	.	-	-	.	.
C=CCN1C(c2cccc(C(F)(F)F)c2)=CS/C1=C(/C#N)c1nnc(N2CCOCC2)n1-c1ccccc1	-	10µM	-	-	-	12µM
CC(C(=O)N1CCOCC1)c1ccc([N+](=O)[O-])cc1 (configuration not stated)	-	-	-	-	-	-
COc1ccc(OC)c(NC(=S)NCc2cccnc2)c1	-	-	-	-	-	?
O=C(/C=C/c1cccc(Cl)c1)NCc1ccccc1	-	-	-	-	-	-
CCCCN(CC)CCCNC(=O)c1ccc(CS(=O)(=O)c2ccccc2C)o1	-	-	-	-	-	-
CC1=C(/C=C/C(C)=C/C=C/C(C)=C/C(=O)Nc2ccc(O)cc2)C(C)(C)CCC1	.	12µM	-	-	.	?
O=C1c2c(O)ccc(O)c2C(=O)c2c(NCCNCCO)ccc(NCCNCCO)c21	.	0.83µM	.	10µM	.	0.93µM
Cc1nc(-c2ccc(S(=O)(=O)Oc3ccc(Cl)cc3Cl)s2)cs1	-	-	-	-	-	-
Cc1cccc(NC(=S)N2CCCCCC2)c1	8.0	-	?	-	-	-
CCOC(=O)C(C)Sc1nc(-c2ccccn2)ncc1OC (configuration not stated)	-	13µM	-	-	-	3.3µM
Cc1ccc(C)c(NC(=O)COc2coc(CN3CCc4ccccc4C3)cc2=O)c1	.	-	-	-	.	?
CCOC(=O)c1sc(=NC(=O)c2ccccc2)n(C)c1C	36	-	-	-	90	-
Cc1cc(/C=C2/NC(=S)NC2=O)c(C)n1-c1cccnc1	37	-	-	-	51	-
CCC(=O)N1CCc2cc(S(=O)(=O)N3CCN(c4cc(Cl)ccc4C)CC3)ccc21	-	-	-	-	-	5.2µM
CC(=O)NC(C)(c1ccccc1)c1nc(-c2csc3ccccc23)cs1 (configuration not stated)	.	.	.	-	.	.
O=C(Nc1ccc2nc(-c3ccco3)[nH]c2c1)c1cccs1	46	-	-	-	66	?
O=S1(=O)C=C(Oc2ccc3ccccc3c2)c2ccccc21	-	?	-	-	-	-
COC(=O)CCN1CCC2CC1c1cc(N3CCCCC3)ccc12 (configuration not stated)	.	.	.	-	.	.
COc1cc([N+](=O)[O-])cc(/C=N/NC(=O)CC#N)c1O	-	-	7.08µM	.	-	?
Cc1ccnc(NC(=S)NC(=O)/C=C/c2ccccc2)c1	32	-	-	-	61	-
Cc1csc(N(C)C(=O)CSc2nnc(COc3cccc4ccccc34)o2)n1	-	-	-	-	-	?
CC(=O)Oc1ccc(N2C(=O)C3C4C=CC(C5CC45)C3C2=O)cc1[N+](=O)[O-] (configuration not stated)	-	-	-	-	-	-
C=CCc1cc(/C=N/NC(=O)CSc2nnc(CCCc3ccc(OC)cc3)o2)cc(OC)c1O	-	.	-	-	-	0.059µM
CSc1nc2ccccc2n1CC(=O)Nc1ccccc1	-	-	-	-	-	-
CCOC(=O)c1c(C)[nH]c(C)c1S(=O)(=O)N(C)CC(=O)Nc1cc(C)ccc1OC	-	?	-	-	-	-
